Source: PubChem BioAssay
ELG1 genotox = genotoxicity induction in ELG1-luciferase HEK293T cells; HEK293T ELG1-luciferase reporter, luminescence, 16 h; Potency, µM (highest dose often 46 µM), without a hit: at the highest dose activity change, positive = activation, actives largely listed as activators; 330,000 tested, 1.3% active; AID 504466; note: % of control where 0% means no effect; nearly all actives have a fitted effect of over 60% in size
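ELG1-luciferase HEK293T cells, 2,000/well; compound pinned in; 16 hr, 37 °C, 5% CO2; ONE-Glo, 30 min RT; luminescence on CCD imager.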
SMN2 splice enh = enhancers of SMN2 splice variant expression; HEK293 SMN2-luciferase splicing reporter, luminescence, 30-36 h; Potency, µM (highest dose often 46.1 µM), inactives show at the top dose activity change, positive = activation, usual class: activators; 210,000 tested, 2.8% active; note: % of control where 0% means no effect; nearly all actives have a fitted effect of over 55% in size
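HEK293 cells carry an SMN2 minigene-luciferase reporter in which exon 7 inclusion puts luciferase in frame. Cells were seeded at 2000 cells/well, attached for 10-12 hours, then exposed to compounds for 30-36 hours at 37C before ONE-Glo luminescence.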
FLuc counter = counter-screen for miR-21 project: firefly luciferase inhibitors or activators; purified FLuc, Km substrates, luminescence inhibition; P08659; Potency, µM (series often up to 57.5 µM), for inactives: top-dose activity change, negative = inhibition, usual class: inhibitors; 360,000 tested, 6.9% active;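 note: plate controls were vehicle for no effect and reference inhibitor for full effect; nearly all actives have a fitted effect of over 55% in size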
Target sequence (P08659 whole entry, looked up): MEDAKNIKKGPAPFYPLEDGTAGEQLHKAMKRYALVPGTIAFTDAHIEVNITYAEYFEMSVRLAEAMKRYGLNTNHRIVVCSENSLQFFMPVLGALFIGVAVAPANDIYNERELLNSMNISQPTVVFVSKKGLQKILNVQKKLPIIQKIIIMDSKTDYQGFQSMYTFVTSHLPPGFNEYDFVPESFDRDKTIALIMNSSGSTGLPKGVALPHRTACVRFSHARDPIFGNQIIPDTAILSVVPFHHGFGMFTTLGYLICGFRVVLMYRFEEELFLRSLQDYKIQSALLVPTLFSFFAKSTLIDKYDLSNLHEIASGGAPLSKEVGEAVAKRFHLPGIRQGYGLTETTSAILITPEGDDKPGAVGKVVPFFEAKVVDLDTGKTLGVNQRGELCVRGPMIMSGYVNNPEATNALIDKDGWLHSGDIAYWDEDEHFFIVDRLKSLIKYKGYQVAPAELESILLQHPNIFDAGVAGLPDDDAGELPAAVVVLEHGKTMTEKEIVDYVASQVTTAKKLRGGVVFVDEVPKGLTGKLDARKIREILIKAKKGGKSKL
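Biochemical qHTS of compounds, final roughly 60 µM downward over six points, against 10 nM purified firefly luciferase using Km concentrations of substrates (10 uM D-luciferin, 10 uM ATP) in Tris acetate pH 7.5 buffer; luminescence output.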
Rab9 prom act = Rab9 promoter activation. Potency, µM (top dose mostly 9.22 µM), without a hit: at the highest dose activation, negative = inhibition, usual class: activators. 320,000 tested, 2.8% active. Huh7 Rab9 promoter-luciferase reporter, luminescence, 24 h; note: % of control where 0% means no effect; nearly all actives have a fitted effect of over 60% in size
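Huh7 cells stably carrying a Rab9 promoter-luciferase reporter, 1500 cells per well in OP-MEM I with 10% FBS, treated with compound 24 hours at 37C. Luciferase activity read by luminescence after 10 minutes with Amplite reagent.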
ELG1 DNA repair = blocks ELG1-dependent DNA repair in HEK293T cells; Potency, µM (highest dose often 46.1 µM), without a hit: top-dose activity change, negative = inhibition, most hits filed as inhibitors; AID 504467; HEK293T ELG1-luciferase reporter, luminescence, 16 h; DNA damage induced by 5-fluorouridine; 330,000 tested, 2.3% active; note: % is set by controls: 0 for no effect and ±100 for the full control effect; nearly all actives have a fitted effect of over 55% in size
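5-Fluorouridine DNA damage + compound/DMSO, 2,000 cells/well, 16 h, 37 °C/5% CO2. ONE-Glo, 30 min RT, luminescence. Readout = decrease in reporter signal.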
NPC1 prom act = NPC1 promoter activation | Huh7 NPC1 promoter luciferase reporter, 24 h | Potency, µM (top dose mostly 9.22 µM), inactives show at the top dose activation, most hits filed as activators | 320,000 tested, 2.4% active | AID 485313; note: % of control where 0% means no effect; nearly all actives have a fitted effect of over 60% in size
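Huh7 reporter cells (NPC1 promoter driving luciferase) are dosed with compound for 24 h at 37 °C, 5% CO2; luciferase detection reagent is then added and luminescence measured after 10 min at ambient temperature.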
* hit, by the source's call; ? = inconclusive; . = not tested or not shown; [ ] = dose if it differs, or a comment. The list is not random: actives were taken first. Their share in the collection is about 9.2%. Calls come from the whole dose curve; as a rule, active = well fitted curve in the direction sought with a large enough effect; inconclusive = small, poorly fitted or top-dose-only effect, or another doubt; inactive = no such curve, though single readings can be large; an effect the other way counts as inactive or inconclusive. Potency is the fitted concentration of half-maximal effect.

SMILES | ELG1 genotox | SMN2 splice enh | FLuc counter | Rab9 prom act | ELG1 DNA repair | NPC1 prom act
COc1ccc(C(=O)N/N=C/c2ccc(OC)c(COc3ccc(F)cc3F)c2)cc1 | -16% | . | -3% | -4% | 9.2µM* | -4%
Cc1nn(CC(=O)NC(=O)NC2CCCC(C)C2C)c(=O)c(C#N)c1C (configuration not stated) | 2% | . | 0% | -2% | 1% | -3%
NNC(=O)c1ccc(CSc2nc3ccccc3s2)cc1 | 7% | -3% | 17µM* | 16% | -16% | 1%
Cc1csc2c(N3CCN(C(=O)c4ccc(C(C)(C)C)cc4)CC3)ncnc12 | 5% | . | 27µM* | -4% | 15µM* | -6%
N#C/C(=C\c1ccccc1[N+](=O)[O-])C(=O)NCc1ccccc1 | -2% | . | -6% | 2% | 1.8µM* | -3%
Cc1ccc(C)c(-c2nc(Cn3c(=O)cc(-c4ccccc4)c4c(C)nn(C)c43)c(C)o2)c1 | . | . | 3% | . | . | .
Clc1ccc2c(NCCNc3ccnc4cc(Cl)ccc34)ccnc2c1 | . | 2%[9.22 µM] | . | . | . | .
COc1ccc(CCNc2ncnc3c2oc2ccccc23)cc1OC | -20% | -67% | -11% | -44% | 16µM* | -33%
CC(CN1CCN(C)CC1)OC(=O)c1cccc(Cl)c1 (configuration not stated) | 3% | . | ? | 11% | 4% | 10%
COC(=O)c1ccc(OCC2c3cc(OC)c(OC)cc3CCN2C(=O)c2ccccc2F)cc1 (configuration not stated) | . | . | 0% | . | . | .
CCN(CC)c1ccc(/C=N/NC(=O)c2c[nH]c3ccccc23)cc1 | 1% | -17% | 11µM* | 1% | 8% | 6%
N#Cc1cnc(N)c(Br)c1 | -3% | 6% | -1% | 19% | ? | 6%
CC(=O)c1cccc(NC(=O)CSc2nc(=O)n(Cc3ccco3)c3c2CCC3)c1 | . | . | -11% | . | . | .
O=C(Oc1ccccc1/C=C\C(=O)c1cc2ccccc2o1)c1cccc(F)c1 | ? | -106% | 8.5µM* | ? | ? | 23%
Cc1cccc(NC(=O)Nc2cccc(C)n2)n1 | 3% | 8% | 17µM* | ? | ? | 20%
O=C(Cn1nnc2ccccc2c1=O)NC1CCCCC1 | 19% | . | ? | ? | 0% | 24%
Cc1ccc(-c2nc3ccccc3nc2NN)cc1 | 8.2µM* | . | 1.3µM* | ? | ? | 6%
CCOC(=O)N1CCN(C(=O)CSc2nnc(-c3cc(OC)cc(OC)c3)o2)CC1 | -20% | ? | 2% | 0% | ? | 0%
O=C(OCC(=O)N1CCOCC1)c1ccc2c(c1)OCCO2 | 7% | 20% | -18% | 20% | ? | 29%
O=C(NCc1cccc(Cl)c1)c1cnc(N2CCCCC2)c2ccccc12 | . | . | -5% | . | . | .
CN(Cc1ccccc1)C(=O)c1ccc(NC(=O)C2CCCN(C(=O)OC(C)(C)C)C2)cc1 (configuration not stated) | -9% | . | . | . | 21µM* | .
COc1ccc(CC(=O)NCC2CCCN(Cc3cc(OC)cc(OC)c3)C2)cc1 (configuration not stated) | 0% | . | -2% | 3% | 2% | 6%
CCN(C(=O)Cn1nc(Cc2cccnc2)c2ccccc2c1=O)c1cc(C)ccc1C | . | -38% | -1% | . | . | .
Cc1ccccc1N(C)S(=O)(=O)c1nnc(NC(=O)c2ccccc2F)s1 | -4% | . | 6µM* | 1% | -2% | -4%
NNC(=O)c1oc2nc(-c3ccco3)cc(-c3ccco3)c2c1N | -11% | . | 0% | 1% | ? | -5%
SMILES | ELG1 genotox | SMN2 splice enh | FLuc counter | Rab9 prom act | ELG1 DNA repair | NPC1 prom act
CS(=O)(=O)c1cccc(C(=O)Nc2cccc(-c3nc4ccccc4[nH]3)c2)c1 | -2% | . | 12µM* | 13% | -22% | 19%
NS(=O)(=O)c1ccc(NC(=O)COC(=O)CCCN2C(=O)c3cccc4cccc(c34)C2=O)cc1 | 2% | . | . | . | 0% | .
CC(=O)C[C@H](O)CC(=O)[C@H]1OC(=O)CCCCCCCCc2ccccc21 | 1% | . | . | . | 22% | .
O=C(c1cc(-c2ccccc2Cl)on1)N1CCN(C(=O)c2ccco2)CC1 | 1% | 5% | 19µM* | -3% | 24% | 1%
Cc1c2cnn(CC(=O)O)c(=O)c2c(C)n1Cc1ccccc1 | 6% | 0% | 8% | -1% | -3% | 2%
COc1ccc(C(=O)CC(=O)C(=O)Nc2ccccc2C(F)(F)F)cc1 | -3% | . | 1% | -4% | ? | -4%
Cc1nc(N)sc1-c1csc(Nc2ccc(Cl)cn2)n1 | -1% | -47% | 17µM* | 16% | ? | 17%
O=C(O)c1cccnc1SCc1cn2cc(Cl)ccc2n1 | 2% | . | ? | 11% | 15% | 0%
CCNC(=O)c1ccc(CSc2nc3cccnc3n2Cc2ccc(OC)cc2)cc1 | . | . | 21µM* | . | . | .
COc1cc(/C=C2\OC(=O)c3c(OC)cccc32)ccc1O | 10µM* | -13% | 3.4µM* | ? | ? | ?
O=C(/C=C/c1ccc(F)cc1)c1ccc(N2CCOCC2)cc1 | 4% | . | 1.2µM* | 26% | 15% | 6%
Brc1cccc(Nc2nc(-c3cccnc3)cs2)c1 | ? | . | 9.5µM* | 21% | ? | ?
Cc1nn(-c2ccccc2)c(Cl)c1/C=N/NC(=O)c1ccccc1NS(=O)(=O)c1cccs1 | -2% | -36% | 12µM* | 0% | 2% | 0%
CCN(CC(=O)Nc1c(F)cccc1F)C(=O)/C=C/c1ccc2c(c1)OCO2 | 1% | . | ? | 16% | ? | 16%
COc1cccc(NC(=O)NCCC2=CCCCC2)c1 | ? | 14µM* | 15µM* | 4.5µM* | ? | 3.5µM*
CC1=CC2=NC(=O)/C(=C\c3cc(C)n(-c4ccccc4)c3C)C(=N)N2O1 | -2% | 2%[1.84 µM] | 5.4µM* | 0% | -1% | 1%
CN1CCN(C(=O)Nc2cccc(Cl)c2)c2cccnc21 | . | ? | 1% | . | . | .
COc1ccc(-c2nn(-c3ccccc3)cc2C(=O)Nc2ccccc2OC)cc1 | . | -10% | 0% | . | . | .
COc1cccc(-c2ocnc2C(=O)Nc2ccc(N3CCOCC3)cc2N2CCOCC2)c1 | -6% | . | 2% | 2% | 18µM* | 2%
COc1cccc2cc(-c3nnc(-c4ccccc4)o3)c(=O)oc12 | ? | 11µM* | 0.21µM* | 0.5µM* | ? | 0.5µM*
O=S(=O)(Nn1c(O)c(C=C2N=c3ccccc3=N2)sc1=S)c1ccccc1 | -5% | . | 15µM* | 1% | ? | -2%
O=C(O)CCc1ccc(-c2cccs2)n1NC(=O)c1ccco1 | 1% | ? | -2% | -3% | 13% | 0%
